This is an account of results in publication PMC7862700, “An all-to-all approach to the identification of sequence-specific readers for epigenetic DNA modifications on cytosine”.

Assay in all cases: DAPPL (digital affinity profiling via proximity ligation, sequencing); 10 mM Tris-HCl pH 7.5, 50 mM NaCl, 1 mM DTT, 4% glycerol, room temperature, 30 min; GST-TFs on glutathione beads, 16-mer random dsDNA library, 0.1% formaldehyde crosslink after washing; high values mean tight binding
For one test, the target named is T1, FEV (Homo sapiens, UniProt Q99581 1-238).
T1 sequence: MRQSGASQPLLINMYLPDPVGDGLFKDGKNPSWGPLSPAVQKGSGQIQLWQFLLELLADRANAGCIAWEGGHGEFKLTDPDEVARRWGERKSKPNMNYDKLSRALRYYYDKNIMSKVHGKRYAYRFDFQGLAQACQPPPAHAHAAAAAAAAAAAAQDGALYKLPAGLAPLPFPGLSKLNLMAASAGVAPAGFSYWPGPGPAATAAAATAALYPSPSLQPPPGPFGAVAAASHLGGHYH
The settings on record: protein: recombinant; tags: N-terminal GST; dsDNA, one strand shown. In outline:
(§1)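 Each value of binding signal is a hexamer's read frequency for a factor divided by the same hexamer's frequency in the tag-only sample. Barcoded, bead-captured GST fusions of human transcription factors made in yeast were pooled with that sample and incubated with 200 nmole of a random double-stranded 16-mer DNA library in Tris/NaCl/DTT/glycerol buffer at room temperature for 30 min. Washing, 0.1% formaldehyde crosslinking, proximity ligation, PCR and Illumina NextSeq500 sequencing followed.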

The target of another test is ETV5 (Homo sapiens, UniProt P41161 1-510). The settings on record: protein: recombinant; tags: N-terminal GST; dsDNA, one strand shown. Summed up: as §1
The target of another test is HSF1 (Homo sapiens, UniProt Q00613 1-529). The settings on record: protein: recombinant; tags: N-terminal GST; chain copies: 3; dsDNA, one strand shown. Summed up:
as §1

The target in a further test is T2, SPIC (Homo sapiens, UniProt Q8N5J4 1-248).
T2 sequence: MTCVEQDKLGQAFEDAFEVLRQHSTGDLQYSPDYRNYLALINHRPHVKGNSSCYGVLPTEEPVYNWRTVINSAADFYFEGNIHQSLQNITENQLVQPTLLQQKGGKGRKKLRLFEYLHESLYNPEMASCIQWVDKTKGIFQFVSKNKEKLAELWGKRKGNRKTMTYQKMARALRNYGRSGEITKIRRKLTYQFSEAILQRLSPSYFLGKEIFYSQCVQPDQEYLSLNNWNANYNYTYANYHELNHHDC
The settings on record: protein: recombinant; tags: N-terminal GST; dsDNA, one strand shown. Summed up:
as §1

The next test addresses ELF4 (Homo sapiens, UniProt Q99607 1-663). The settings on record: protein: recombinant; tags: N-terminal GST; dsDNA, one strand shown. Summed up: as §1
In a further test the target is T3, ELK4 (Homo sapiens, UniProt P28324-2 1-405).
T3 sequence: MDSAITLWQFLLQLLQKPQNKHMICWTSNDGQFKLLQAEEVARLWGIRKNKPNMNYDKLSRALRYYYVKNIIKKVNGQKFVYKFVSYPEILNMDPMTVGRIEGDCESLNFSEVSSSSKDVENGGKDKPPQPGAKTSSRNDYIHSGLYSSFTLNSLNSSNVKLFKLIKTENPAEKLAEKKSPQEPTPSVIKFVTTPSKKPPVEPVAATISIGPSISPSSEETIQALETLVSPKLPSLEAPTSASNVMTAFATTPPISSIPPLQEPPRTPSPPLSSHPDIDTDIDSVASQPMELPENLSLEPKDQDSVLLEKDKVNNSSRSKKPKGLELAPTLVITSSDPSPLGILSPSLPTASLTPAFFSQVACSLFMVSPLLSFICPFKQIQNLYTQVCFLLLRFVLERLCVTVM
The settings on record: protein: recombinant; tags: N-terminal GST; dsDNA, one strand shown. Summed up: as §1

In a further test the target is T4, ETV2 (Homo sapiens, UniProt O00321 1-342).
T4 sequence: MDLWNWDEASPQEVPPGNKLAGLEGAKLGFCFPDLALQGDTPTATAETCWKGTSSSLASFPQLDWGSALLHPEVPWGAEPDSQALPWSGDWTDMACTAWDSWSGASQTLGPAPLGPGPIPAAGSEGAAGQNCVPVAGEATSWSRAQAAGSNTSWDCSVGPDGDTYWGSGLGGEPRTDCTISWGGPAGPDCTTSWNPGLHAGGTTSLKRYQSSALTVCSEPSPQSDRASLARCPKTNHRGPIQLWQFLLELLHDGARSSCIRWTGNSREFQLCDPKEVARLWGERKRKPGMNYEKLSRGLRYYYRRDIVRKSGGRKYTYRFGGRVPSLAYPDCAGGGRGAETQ
The settings on record: protein: recombinant; tags: N-terminal GST; dsDNA, one strand shown. In outline:
as §1

The target of the next test is T5, ELF3 (Homo sapiens, UniProt P78545 1-371).
T5 sequence: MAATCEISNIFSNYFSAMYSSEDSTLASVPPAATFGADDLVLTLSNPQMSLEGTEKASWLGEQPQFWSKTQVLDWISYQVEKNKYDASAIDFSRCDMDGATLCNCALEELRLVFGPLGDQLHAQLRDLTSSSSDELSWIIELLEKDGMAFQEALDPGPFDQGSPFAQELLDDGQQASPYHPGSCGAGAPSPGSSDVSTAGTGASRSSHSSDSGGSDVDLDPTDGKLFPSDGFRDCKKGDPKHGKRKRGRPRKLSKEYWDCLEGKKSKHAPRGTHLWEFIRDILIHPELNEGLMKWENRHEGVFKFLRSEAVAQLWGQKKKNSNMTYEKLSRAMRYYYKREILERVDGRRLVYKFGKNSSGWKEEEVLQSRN
The settings on record: protein: recombinant; tags: N-terminal GST; dsDNA, one strand shown. Summed up:
as §1

The target in a further test is CRX (Homo sapiens, UniProt O43186 1-299). The settings on record: protein: recombinant; tags: N-terminal GST; dsDNA, one strand shown. In outline: as §1
The target in the next test is ETV1 (Homo sapiens, UniProt P50549 1-477). The settings on record: protein: recombinant; tags: N-terminal GST; dsDNA, one strand shown. In outline: as §1
The next test addresses T6, ERF (Homo sapiens, UniProt P50548 1-548).
T6 sequence: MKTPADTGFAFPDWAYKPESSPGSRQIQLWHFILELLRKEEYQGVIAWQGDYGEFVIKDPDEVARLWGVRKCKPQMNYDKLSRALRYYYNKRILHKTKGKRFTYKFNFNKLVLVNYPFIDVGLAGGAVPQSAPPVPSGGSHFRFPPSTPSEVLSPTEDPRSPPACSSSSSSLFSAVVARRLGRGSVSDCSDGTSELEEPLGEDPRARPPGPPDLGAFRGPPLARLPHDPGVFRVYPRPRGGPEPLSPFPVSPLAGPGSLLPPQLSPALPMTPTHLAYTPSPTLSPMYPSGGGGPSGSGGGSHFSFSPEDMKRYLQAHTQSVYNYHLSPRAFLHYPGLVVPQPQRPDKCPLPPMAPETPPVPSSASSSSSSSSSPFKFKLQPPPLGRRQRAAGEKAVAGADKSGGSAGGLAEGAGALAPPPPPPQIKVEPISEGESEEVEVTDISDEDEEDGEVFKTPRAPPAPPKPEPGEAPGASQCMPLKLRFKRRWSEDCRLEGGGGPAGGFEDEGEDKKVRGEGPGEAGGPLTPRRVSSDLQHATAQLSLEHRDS
The settings on record: protein: recombinant; tags: N-terminal GST; dsDNA, one strand shown. Summed up:
as §1

The target of another test is T7, ETV3L (Homo sapiens, UniProt Q6ZN32 1-361).
T7 sequence: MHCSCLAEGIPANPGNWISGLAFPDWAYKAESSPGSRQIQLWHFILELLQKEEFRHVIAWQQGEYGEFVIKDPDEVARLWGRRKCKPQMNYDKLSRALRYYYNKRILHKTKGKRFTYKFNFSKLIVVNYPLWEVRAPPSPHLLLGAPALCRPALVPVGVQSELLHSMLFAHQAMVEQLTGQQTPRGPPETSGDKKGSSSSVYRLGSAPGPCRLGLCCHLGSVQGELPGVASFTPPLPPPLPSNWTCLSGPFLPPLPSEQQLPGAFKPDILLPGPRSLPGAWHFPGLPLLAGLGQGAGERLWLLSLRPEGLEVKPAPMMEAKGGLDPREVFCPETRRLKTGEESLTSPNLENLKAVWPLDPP
The settings on record: protein: recombinant; tags: N-terminal GST; dsDNA, one strand shown. In outline: as §1

Another test has as its target T8, ETS2 (Homo sapiens, UniProt P15036 1-469).
T8 sequence: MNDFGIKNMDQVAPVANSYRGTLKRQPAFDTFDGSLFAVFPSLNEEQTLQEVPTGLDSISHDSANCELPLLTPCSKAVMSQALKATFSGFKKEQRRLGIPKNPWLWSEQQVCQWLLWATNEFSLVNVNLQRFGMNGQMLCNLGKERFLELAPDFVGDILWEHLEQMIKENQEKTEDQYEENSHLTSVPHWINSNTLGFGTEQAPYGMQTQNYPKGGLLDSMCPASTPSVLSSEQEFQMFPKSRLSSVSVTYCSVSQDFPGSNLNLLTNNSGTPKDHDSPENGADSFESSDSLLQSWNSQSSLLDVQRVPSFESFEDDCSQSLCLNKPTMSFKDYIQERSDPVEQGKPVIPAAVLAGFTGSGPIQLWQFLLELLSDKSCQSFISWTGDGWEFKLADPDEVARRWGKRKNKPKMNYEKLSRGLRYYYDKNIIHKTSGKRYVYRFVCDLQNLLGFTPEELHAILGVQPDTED
The settings on record: protein: recombinant; tags: N-terminal GST; dsDNA, one strand shown. Summed up: as §1

For another test, the target named is T9, SPDEF (Homo sapiens, UniProt O95238 1-335).
T9 sequence: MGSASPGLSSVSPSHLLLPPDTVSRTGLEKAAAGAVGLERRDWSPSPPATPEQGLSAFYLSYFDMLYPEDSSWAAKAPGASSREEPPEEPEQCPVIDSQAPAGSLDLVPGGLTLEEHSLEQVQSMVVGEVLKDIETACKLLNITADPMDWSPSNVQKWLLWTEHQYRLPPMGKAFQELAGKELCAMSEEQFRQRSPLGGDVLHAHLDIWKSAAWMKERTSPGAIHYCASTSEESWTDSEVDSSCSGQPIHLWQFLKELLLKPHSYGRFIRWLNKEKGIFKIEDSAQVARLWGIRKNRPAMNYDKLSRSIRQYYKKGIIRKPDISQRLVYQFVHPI
The settings on record: protein: recombinant; tags: N-terminal GST; dsDNA, one strand shown. Summed up:
as §1

A further test has as its target T10, ETV7 (Homo sapiens, UniProt Q9Y603 1-341).
T10 sequence: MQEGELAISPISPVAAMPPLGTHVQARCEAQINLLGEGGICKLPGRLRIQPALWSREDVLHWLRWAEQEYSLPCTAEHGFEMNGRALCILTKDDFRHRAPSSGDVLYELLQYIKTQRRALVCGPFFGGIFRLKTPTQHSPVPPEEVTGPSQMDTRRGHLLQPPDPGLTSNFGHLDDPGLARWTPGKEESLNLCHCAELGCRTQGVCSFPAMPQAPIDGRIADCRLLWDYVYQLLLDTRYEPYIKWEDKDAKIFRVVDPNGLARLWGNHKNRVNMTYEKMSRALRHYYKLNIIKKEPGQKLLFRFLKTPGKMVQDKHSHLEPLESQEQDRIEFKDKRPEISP
The settings on record: protein: recombinant; tags: N-terminal GST; dsDNA, one strand shown. In outline: as §1

The target in another test is T11, ELF5 (Homo sapiens, UniProt Q9UKW6-2 1-255).
T11 sequence: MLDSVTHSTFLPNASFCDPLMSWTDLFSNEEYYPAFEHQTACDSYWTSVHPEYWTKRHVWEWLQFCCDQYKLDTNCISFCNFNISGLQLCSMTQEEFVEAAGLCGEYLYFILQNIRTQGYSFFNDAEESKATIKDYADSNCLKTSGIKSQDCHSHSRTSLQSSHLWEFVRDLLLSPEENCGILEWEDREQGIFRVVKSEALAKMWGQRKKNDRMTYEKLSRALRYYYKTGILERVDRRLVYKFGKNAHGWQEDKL
The settings on record: protein: recombinant; tags: N-terminal GST; dsDNA, one strand shown. In outline: as §1

A further test has as its target T12, ETV3 (Homo sapiens, UniProt P41162-2 1-143).
T12 sequence: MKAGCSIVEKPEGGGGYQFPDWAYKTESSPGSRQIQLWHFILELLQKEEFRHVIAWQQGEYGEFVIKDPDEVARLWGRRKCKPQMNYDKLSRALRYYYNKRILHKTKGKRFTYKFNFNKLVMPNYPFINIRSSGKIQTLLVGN
The settings on record: protein: recombinant; tags: N-terminal GST; dsDNA, one strand shown. In outline:
as §1

The next test has as its target ETV6 (Homo sapiens, UniProt P41212 1-452). The settings on record: protein: recombinant; tags: N-terminal GST; dsDNA, one strand shown. Summed up:
as §1

ETV1, sequence (P50549 whole entry): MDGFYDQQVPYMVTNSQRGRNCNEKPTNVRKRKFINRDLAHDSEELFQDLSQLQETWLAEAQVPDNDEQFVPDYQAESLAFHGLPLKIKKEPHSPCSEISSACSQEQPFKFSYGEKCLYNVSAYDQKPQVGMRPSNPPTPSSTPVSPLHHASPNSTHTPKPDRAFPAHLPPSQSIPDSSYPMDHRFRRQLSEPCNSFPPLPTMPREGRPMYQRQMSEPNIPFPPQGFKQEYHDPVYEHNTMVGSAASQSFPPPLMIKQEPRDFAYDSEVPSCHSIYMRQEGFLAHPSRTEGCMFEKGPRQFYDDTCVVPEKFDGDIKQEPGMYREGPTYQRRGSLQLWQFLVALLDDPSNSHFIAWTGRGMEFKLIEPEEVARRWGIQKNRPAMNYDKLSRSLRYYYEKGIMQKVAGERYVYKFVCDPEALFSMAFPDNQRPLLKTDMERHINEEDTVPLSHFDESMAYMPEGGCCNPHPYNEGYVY
ETV5, sequence (P41161 whole entry): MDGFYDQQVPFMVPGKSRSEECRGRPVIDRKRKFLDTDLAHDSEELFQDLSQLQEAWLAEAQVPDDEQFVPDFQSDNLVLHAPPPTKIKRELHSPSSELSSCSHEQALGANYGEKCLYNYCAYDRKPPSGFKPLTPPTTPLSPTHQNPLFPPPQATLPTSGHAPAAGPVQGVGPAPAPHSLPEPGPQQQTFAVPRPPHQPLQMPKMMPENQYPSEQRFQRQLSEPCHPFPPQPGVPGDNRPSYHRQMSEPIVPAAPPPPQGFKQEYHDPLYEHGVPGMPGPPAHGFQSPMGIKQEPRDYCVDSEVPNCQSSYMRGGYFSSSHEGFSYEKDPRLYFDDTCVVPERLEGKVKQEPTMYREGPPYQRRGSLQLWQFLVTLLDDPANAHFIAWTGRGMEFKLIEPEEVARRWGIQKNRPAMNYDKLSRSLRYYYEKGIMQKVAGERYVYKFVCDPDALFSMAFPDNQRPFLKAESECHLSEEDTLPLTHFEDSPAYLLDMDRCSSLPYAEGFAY
ETV6, sequence (P41212 whole entry): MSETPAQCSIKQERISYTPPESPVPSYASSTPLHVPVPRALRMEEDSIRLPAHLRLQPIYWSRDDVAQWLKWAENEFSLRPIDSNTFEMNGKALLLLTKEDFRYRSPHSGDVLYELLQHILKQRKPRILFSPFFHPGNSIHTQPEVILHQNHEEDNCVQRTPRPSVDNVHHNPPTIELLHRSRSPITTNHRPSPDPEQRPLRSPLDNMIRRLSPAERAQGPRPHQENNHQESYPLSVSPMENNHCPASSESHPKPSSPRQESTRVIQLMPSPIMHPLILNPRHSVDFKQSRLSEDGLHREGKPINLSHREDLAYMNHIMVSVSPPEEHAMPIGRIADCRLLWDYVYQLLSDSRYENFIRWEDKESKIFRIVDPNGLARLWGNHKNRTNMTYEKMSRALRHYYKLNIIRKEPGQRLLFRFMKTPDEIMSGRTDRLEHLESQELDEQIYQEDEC
HSF1, sequence (Q00613 whole entry): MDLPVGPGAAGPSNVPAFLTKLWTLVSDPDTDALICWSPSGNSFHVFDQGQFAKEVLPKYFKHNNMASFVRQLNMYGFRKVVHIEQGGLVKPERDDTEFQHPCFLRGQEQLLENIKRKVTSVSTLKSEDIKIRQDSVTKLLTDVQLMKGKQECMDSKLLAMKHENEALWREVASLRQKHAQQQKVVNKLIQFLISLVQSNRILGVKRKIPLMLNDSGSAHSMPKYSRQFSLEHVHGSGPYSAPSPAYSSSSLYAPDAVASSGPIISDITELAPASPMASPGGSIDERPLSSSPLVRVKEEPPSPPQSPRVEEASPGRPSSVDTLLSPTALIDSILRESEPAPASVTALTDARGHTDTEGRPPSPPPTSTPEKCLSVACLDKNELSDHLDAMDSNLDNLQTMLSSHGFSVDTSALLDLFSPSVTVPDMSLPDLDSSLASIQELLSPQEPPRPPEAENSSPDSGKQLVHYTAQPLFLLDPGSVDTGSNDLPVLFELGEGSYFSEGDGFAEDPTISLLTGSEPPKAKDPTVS
CRX, sequence (O43186 whole entry): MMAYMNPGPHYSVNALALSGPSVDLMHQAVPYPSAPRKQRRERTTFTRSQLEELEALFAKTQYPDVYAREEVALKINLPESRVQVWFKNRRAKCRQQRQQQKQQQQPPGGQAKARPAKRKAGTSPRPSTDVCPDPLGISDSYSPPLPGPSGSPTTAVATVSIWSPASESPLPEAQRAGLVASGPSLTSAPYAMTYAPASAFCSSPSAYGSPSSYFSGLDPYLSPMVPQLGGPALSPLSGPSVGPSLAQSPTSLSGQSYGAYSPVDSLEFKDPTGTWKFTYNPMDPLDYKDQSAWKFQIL
ELF4, sequence (Q99607 whole entry): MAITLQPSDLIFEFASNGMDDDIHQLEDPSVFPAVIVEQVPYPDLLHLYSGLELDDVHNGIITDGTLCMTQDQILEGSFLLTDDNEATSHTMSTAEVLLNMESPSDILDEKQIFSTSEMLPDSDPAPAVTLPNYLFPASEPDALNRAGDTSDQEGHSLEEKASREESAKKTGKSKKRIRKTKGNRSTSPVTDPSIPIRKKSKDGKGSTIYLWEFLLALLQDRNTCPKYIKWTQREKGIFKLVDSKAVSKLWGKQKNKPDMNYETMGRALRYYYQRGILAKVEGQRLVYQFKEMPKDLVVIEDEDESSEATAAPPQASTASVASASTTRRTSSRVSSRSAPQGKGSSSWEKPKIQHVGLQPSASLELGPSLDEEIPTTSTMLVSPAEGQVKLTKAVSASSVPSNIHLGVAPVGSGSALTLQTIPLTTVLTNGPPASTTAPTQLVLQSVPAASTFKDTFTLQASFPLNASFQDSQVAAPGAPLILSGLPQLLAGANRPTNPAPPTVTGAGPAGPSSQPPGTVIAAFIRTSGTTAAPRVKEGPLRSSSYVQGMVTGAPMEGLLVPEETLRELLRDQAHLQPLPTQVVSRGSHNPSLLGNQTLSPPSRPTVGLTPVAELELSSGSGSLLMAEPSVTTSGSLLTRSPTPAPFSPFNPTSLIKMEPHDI

Regarding GCTCAA, the binding signal with FEV was 1.07 fold enrichment (6-mer frequency, TF over GST control); in the test with ETV5, 1.12 fold enrichment (6-mer frequency, TF over GST control); in the test with HSF1, 1.16 fold enrichment (6-mer frequency, TF over GST control); with SPIC, 1.19 fold enrichment (6-mer frequency, TF over GST control); in the test with ELF4 it was 1.16 fold enrichment (6-mer frequency, TF over GST control); with ELK4, 1.03 fold enrichment (6-mer frequency, TF over GST control). The binding signal in the test with ETV2 was 1.1 fold enrichment (6-mer frequency, TF over GST control); with ELF3, 1.11 fold enrichment (6-mer frequency, TF over GST control); with CRX, 1.31 fold enrichment (6-mer frequency, TF over GST control); with ETV1, 1.1 fold enrichment (6-mer frequency, TF over GST control); with ERF it was 1.08 fold enrichment (6-mer frequency, TF over GST control); in the test with ETV3L it was 1.13 fold enrichment (6-mer frequency, TF over GST control). Also, the binding signal in the test with ETS2 is 1.11 fold enrichment (6-mer frequency, TF over GST control); with SPDEF, 1.04 fold enrichment (6-mer frequency, TF over GST control); with ETV7 it was 1.16 fold enrichment (6-mer frequency, TF over GST control); with ELF5 it was 1 fold enrichment (6-mer frequency, TF over GST control); in the test with ETV3, 1.04 fold enrichment (6-mer frequency, TF over GST control); with ETV6, 1.1 fold enrichment (6-mer frequency, TF over GST control).
